Measurements from PubChem BioAssay AID588683 (Broad Institute, 2011).
Results with a measured potency or affinity are listed apart.

Each compound was assayed against Kelch-like ECH-associated protein 1 (Homo sapiens) + Nuclear factor erythroid 2-related factor 2 (Homo sapiens) (UniProt Q14145+Q16236) (assay: disruptors of Keap1 binding to Nrf2 peptide – biochemical, fluorescence polarization, cherry-picked samples, dose response (AID 588683;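 also: Kelch domain of Keap1 binding a fluorescein-labelled 9mer Nrf2 peptide; more negative means stronger inhibition of peptide binding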)). Conditions: plate reader; series mostly up to 26 µM; activity change, negative = inhibition: at the top concentration; call rule not given here.
Sequence of Kelch-like ECH-associated protein 1 (Homo sapiens) + Nuclear factor erythroid 2-related factor 2 (Homo sapiens) (Q14145 whole entry, looked up, the tested form may be a part): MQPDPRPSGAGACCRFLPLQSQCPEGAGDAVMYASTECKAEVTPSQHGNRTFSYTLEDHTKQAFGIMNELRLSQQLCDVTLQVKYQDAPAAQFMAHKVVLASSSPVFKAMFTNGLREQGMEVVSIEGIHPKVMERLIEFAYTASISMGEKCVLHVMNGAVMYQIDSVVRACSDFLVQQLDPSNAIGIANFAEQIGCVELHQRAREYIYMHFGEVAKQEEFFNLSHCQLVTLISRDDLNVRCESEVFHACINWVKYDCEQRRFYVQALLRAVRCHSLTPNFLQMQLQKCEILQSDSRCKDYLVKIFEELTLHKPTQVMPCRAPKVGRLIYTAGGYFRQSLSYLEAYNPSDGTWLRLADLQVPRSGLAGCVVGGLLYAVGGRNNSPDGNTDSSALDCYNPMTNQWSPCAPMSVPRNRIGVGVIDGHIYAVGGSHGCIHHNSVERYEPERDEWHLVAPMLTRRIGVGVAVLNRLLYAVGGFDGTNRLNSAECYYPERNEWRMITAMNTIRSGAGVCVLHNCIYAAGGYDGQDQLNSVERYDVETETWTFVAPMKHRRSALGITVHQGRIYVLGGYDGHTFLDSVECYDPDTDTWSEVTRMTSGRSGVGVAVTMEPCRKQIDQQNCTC
Sequence of Kelch-like ECH-associated protein 1 (Homo sapiens) + Nuclear factor erythroid 2-related factor 2 (Homo sapiens) (Q16236 whole entry, looked up, the tested form may be a part): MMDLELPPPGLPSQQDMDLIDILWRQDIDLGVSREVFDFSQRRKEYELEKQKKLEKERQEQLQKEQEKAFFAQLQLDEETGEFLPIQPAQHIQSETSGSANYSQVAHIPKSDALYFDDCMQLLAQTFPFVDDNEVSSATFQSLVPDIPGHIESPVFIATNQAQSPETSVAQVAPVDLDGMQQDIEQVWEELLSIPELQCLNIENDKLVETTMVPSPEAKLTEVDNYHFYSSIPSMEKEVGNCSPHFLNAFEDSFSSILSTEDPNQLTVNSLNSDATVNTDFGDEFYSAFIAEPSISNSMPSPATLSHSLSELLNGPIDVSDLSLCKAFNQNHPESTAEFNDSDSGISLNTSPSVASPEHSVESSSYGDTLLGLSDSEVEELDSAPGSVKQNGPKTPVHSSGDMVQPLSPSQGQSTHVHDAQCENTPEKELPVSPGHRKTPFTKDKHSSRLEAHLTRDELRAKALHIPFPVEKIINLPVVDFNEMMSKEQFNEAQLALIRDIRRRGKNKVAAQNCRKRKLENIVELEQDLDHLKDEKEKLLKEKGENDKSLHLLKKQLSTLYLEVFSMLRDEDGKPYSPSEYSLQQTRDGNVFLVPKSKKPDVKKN

Activity change, negative = inhibition, inactive:
CCCCCSc1nnc2c(n1)OC(C)N(C(C)=O)c1ccccc1-2 (stereo not drawn) 0.854%
CC1OC2(C)OC(=N)C1(C#N)C(C#N)(C#N)C2c1ccccc1 (stereo not drawn) -11.3%
Cc1ccc2oc(=O)c3cnn(CC(=O)NCCC(C)C)c3c2c1 -7.73%
O=C(CN1CCN(C(=O)CNC(=O)c2ccc3c(c2)OCO3)CC1)Nc1ccc(F)cc1 -6.38%
Cc1ccc(NC(=S)NCc2ccc(F)cc2)c(C)c1 17%
Cn1c(SCC(=O)c2cc(Cl)c(Cl)s2)nnc1-c1ccco1 -16.1%
COc1ccc(/C=N/N=C2/CC(C)(C)Cc3n[nH]c(=O)cc32)cc1 -23.3%
CC1CCN(c2ccc3c(c2)S(=O)(=O)c2ccccc2C3=O)CC1 24%
Oc1[nH]c2ccccc2c1N=Nc1ccccc1 -5.01%
O=C(CSc1nc2ccccc2c(=O)n1CCCN1CCOCC1)Nc1ccccc1OC(F)F -1.34%
NC(=O)COc1ccc(NC(=O)CC23CC4CC(CC(C4)C2)C3)cc1 7.9%
O=C1CCn2c1c(O)c1ccccc1c2=O -4.71%
Cc1snc(S(=O)(=O)/C(C#N)=N/Nc2cccc(C(F)(F)F)c2)c1C#N 0.963%
O=C(NC1(O)C(=O)c2ccccc2C1=O)c1c(Cl)cccc1Cl 11.9%
CCCc1cc(NC(=O)COC(=O)c2nccnc2N)n(-c2ccccc2)n1 0.425%
CCOc1ccccc1C=C1SC(=S)NC1=O -1.41%
CN1CC=C2C(C#N)=C(N)C(C#N)(C#N)C(c3ccsc3)C2C1 (stereo not drawn) -0.634%
CCOC(=O)N1CCN(Cc2ccccc2Cl)CC1 -11.2%
COc1ccc2c(c1)c1nc3ccccc3nc1n2CC(=O)OC(C)C -4.13%
Cn1ccnc1Sc1cc(NCCCO)c([N+](=O)[O-])c2nonc12 -5.23%
O=C1CC(Cc2ccc(Cl)cc2)C(=O)N1c1cc(Cl)ccn1 (stereo not drawn) 2.69%
O=c1[nH]c2cc(C(F)(F)F)ccc2n1-c1cc(C(F)(F)F)ccc1O -8.84%
C=CCn1c(O)c(CN2CCOCC2)c(C)c(C#N)c1=O -13.2%
O=C(Nc1ccccc1C(=O)N1CCCCCC1)c1ccc(F)cc1 -6.9%
CCOC(=O)c1c(C)oc2c1c(C=NCCO)c(O)c1ccccc12 -7.78%
CCOCCCn1c(=NC(=O)c2cccs2)c(C#N)cc2c(=O)n3ccccc3nc21 -14.5%
O=C(Cc1ccc(S(=O)(=O)N2CCOCC2)s1)Nc1nc2c(s1)CCCC2 1.26%
COc1ccc(C=Nc2cccnc2N)cc1 -5.56%
CS(=O)(=O)N1CCCC(C(=O)Nc2ccc(F)c(F)c2)C1 (stereo not drawn) 2.9%
COc1ccccc1N(C)S(=O)(=O)c1ccc(C(=O)NCc2ccccc2CN2CCCC2)cc1 -4.38%
CC1(C)CC(=O)C2=C(C1)OC(N)=C(C#N)C2c1cc2c(cc1[N+](=O)[O-])OCO2 (stereo not drawn) -12%
Cc1nc(-c2ccc(S(=O)(=O)N3CCCN(CCc4ccccc4)CC3)s2)cs1 -12.4%
N#CCCN(CCC#N)C(=O)C1c2ccccc2Oc2ccccc21 0.566%
COCCCn1c(=NC(=O)c2ccccc2)c(C#N)cc2c(=O)n3cccc(C)c3nc21 2.49%
C/C(=N/Nc1ccccc1C(=O)O)c1cccs1 -6.44%
COc1ccc(OC)c(S(=O)(=O)Nc2ccc(F)cc2)c1 -9.05%
O=C(CN1C(=O)NC2(CCCC2)C1=O)Nc1ccc(C(F)(F)F)cc1 -3.78%
CCC1OC23CCCCC2C(C#N)(C(=N)O3)C1(C#N)C#N (stereo not drawn) 1.01%
